# Data from PubChem BioAssay (NCATS).
# Records with an inconclusive call do not appear. Values without a mark were called inactive. Activity calls are given as the source filed them. Calls follow the shape of the dose curve; as a rule, active = well fitted cell-killing curve with a large enough effect; inconclusive = small, poorly fitted or top-dose-only effect, or effect the other way; inactive = no such curve, though single readings can be large or run the other way.
# What was measured:
# [1] = Quantitative High-Throughput drug screen in 47 multiple myeloma cell lines against the NCATS MIPE library collection: KMS28PE_JCRB cell viability assay (AID 1918983); also: nearly all actives have a fitted effect of over 35% in size; also: potency is read from the fitted curve at half-maximal effect
# Outline: (§1)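 ATP-based CellTiter-Glo luminescence after 48 h drug exposure (37 °C, 5% CO2) of 500 myeloma cells per well. DMSO-only wells set 100% viability, media-only wells 0%; MIPE 4.0 library added by pin tool.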
# [2] = Quantitative High-Throughput drug screen in 47 multiple myeloma cell lines against the NCATS MIPE library collection: L363_DSMZ cell viability assay (AID 1918984); also: nearly all actives have a fitted effect of over 40% in size; also: potency is read from the fitted curve at half-maximal effect
# Outline: as §1
# [3] = Quantitative High-Throughput drug screen in 47 multiple myeloma cell lines against the NCATS MIPE library collection: OCIMY7_PLB cell viability assay (AID 1918987); conditions: OCI-MY7 myeloma viability, CellTiter-Glo ATP, 48 h; viability (% of DMSO): at 45.8 µM (top of the series); also: potency is read from the fitted curve at half-maximal effect; nearly all actives have a fitted effect of over 65% in size
# Outline: as §1
# [4] = Quantitative High-Throughput drug screen in 47 multiple myeloma cell lines against the NCATS MIPE library collection: OCIMY5_PLB cell viability assay (AID 1918988); also: potency is read from the fitted curve at half-maximal effect; nearly all actives have a fitted effect of over 65% in size
# Outline: as §1
# [5] = Quantitative High-Throughput drug screen in 47 multiple myeloma cell lines against the NCATS MIPE library collection: OPM1_PLB cell viability assay (AID 1918989); also: nearly all actives have a fitted effect of over 40% in size; also: potency is read from the fitted curve at half-maximal effect
# Outline: as §1
# [6] = Quantitative High-Throughput drug screen in 47 multiple myeloma cell lines against the NCATS MIPE library collection: SKMM1_PLB cell viability assay (AID 1919863); conditions: SKMM1 myeloma viability, CellTiter-Glo ATP, 48 h; viability: stronger effect = lower value; also: nearly all actives have a fitted effect of over 35% in size; also: potency is read from the fitted curve at half-maximal effect
# Outline: as §1
# [7] = Quantitative High-Throughput drug screen in 47 multiple myeloma cell lines against the NCATS MIPE library collection: XG1_PLB cell viability assay (AID 1919866); also: nearly all actives have a fitted effect of over 35% in size; also: potency is read from the fitted curve at half-maximal effect
# Outline: as §1
# [8] = Quantitative High-Throughput drug screen in 47 multiple myeloma cell lines against the NCATS MIPE library collection: VP6_DJ cell viability assay (AID 1919867); also: nearly all actives have a fitted effect of over 40% in size; also: potency is read from the fitted curve at half-maximal effect
# Outline: as §1
# [9] = Quantitative High-Throughput drug screen in 47 multiple myeloma cell lines against the NCATS MIPE library collection: UTMC2_PLB cell viability assay (AID 1919868); conditions: CellTiter-Glo ATP luminescence, 48 h; viability (% of DMSO control): at 45.8 µM (top of the series); also: nearly all actives have a fitted effect of over 55% in size; also: potency is read from the fitted curve at half-maximal effect
# Outline: as §1
# [10] = Quantitative High-Throughput drug screen in 47 multiple myeloma cell lines against the NCATS MIPE library collection: PE2_PLB cell viability assay (AID 1919869); also: nearly all actives have a fitted effect of over 35% in size; also: potency is read from the fitted curve at half-maximal effect
# Outline: as §1
# [11] = Quantitative High-Throughput drug screen in 47 multiple myeloma cell lines against the NCATS MIPE library collection: KMS11_JCRBsus cell viability assay (AID 1919873); also: nearly all actives have a fitted effect of over 50% in size; also: potency is read from the fitted curve at half-maximal effect
# Outline: as §1
# [12] = Quantitative High-Throughput drug screen in 47 multiple myeloma cell lines against the NCATS MIPE library collection: KMS28BM_JCRB cell viability assay (AID 1919874); also: nearly all actives have a fitted effect of over 35% in size; also: potency is read from the fitted curve at half-maximal effect
# Outline: as §1
# [13] = Quantitative High-Throughput drug screen in 47 multiple myeloma cell lines against the NCATS MIPE library collection: XG6_PLB cell viability assay (AID 1919865); also: nearly all actives have a fitted effect of over 40% in size; also: potency is read from the fitted curve at half-maximal effect
# Outline: as §1
# [14] = Quantitative High-Throughput drug screen in 47 multiple myeloma cell lines against the NCATS MIPE library collection: LP1_DSMZ cell viability assay (AID 1918982); also: nearly all actives have a fitted effect of over 35% in size; also: potency is read from the fitted curve at half-maximal effect
# Outline: as §1
# [15] = Quantitative High-Throughput drug screen in 47 multiple myeloma cell lines against the NCATS MIPE library collection: KMS34_JCRB cell viability assay (AID 1918985); also: nearly all actives have a fitted effect of over 40% in size; also: potency is read from the fitted curve at half-maximal effect
# Outline: as §1
# [16] = Quantitative High-Throughput drug screen in 47 multiple myeloma cell lines against the NCATS MIPE library collection: U266_ATCC cell viability assay (AID 1919864); also: nearly all actives have a fitted effect of over 35% in size; also: potency is read from the fitted curve at half-maximal effect
# Outline: as §1
# [17] = Quantitative High-Throughput drug screen in 47 multiple myeloma cell lines against the NCATS MIPE library collection: OPM2_DSMZ cell viability assay (AID 1919872); also: nearly all actives have a fitted effect of over 30% in size
# Outline: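 Inhibition of cell viability is measured here. Each line was plated at 500 cells per well, treated with MIPE 4.0 drugs, kept 48 hours at 37C, then assayed for ATP content by CellTiter-Glo luminescence.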
# [18] = Quantitative High-Throughput drug screen in 47 multiple myeloma cell lines against the NCATS MIPE library collection: PCM6_Riken cell viability assay (AID 1919870); also: nearly all actives have a fitted effect of over 30% in size; also: potency is read from the fitted curve at half-maximal effect
# Outline: as §1
# [19] = Quantitative High-Throughput drug screen in 47 multiple myeloma cell lines against the NCATS MIPE library collection: RPMI8226_ATCC cell viability assay (AID 1919871); also: nearly all actives have a fitted effect of over 30% in size; also: potency is read from the fitted curve at half-maximal effect
# Outline: as §1
SMILES,Potency [1],Potency [2],Potency [3],Potency [4],Potency [5],Potency [6],Potency [7],Potency [8],Potency [9],Potency [10],Potency [11],Potency [12],Potency [13],Potency [14],Potency [15],Potency [16],Potency [17],viability [6],Potency [18],Potency [19]
CC(C)C(=O)Nc1ncc(-c2cc(C(F)F)nn2-c2c(Cl)cccc2Cl)s1,20.9 µM (active),8.33 µM (active),16.6 µM (active),18.7 µM (active),20.9 µM (active),16.6 µM (active),10.5 µM (active),18.7 µM (active),20.9 µM (active),23.5 µM (active),11.8 µM (active),11.8 µM (active),,,,,,,,
CS(=O)c1ccc(-c2nc(-c3ccc(F)cc3)c(-c3ccncc3)[nH]2)cc1 (stereo not given),inactive,24.1 µM (active),9.59 µM (active),19.1 µM (active),48.1 µM (active),,38.2 µM (active),7.62 µM (active),34 µM (active),30.3 µM (active),,,42.9 µM (active),,,,,,,
N#CC1(c2ccc(NC(=O)c3cccnc3NCc3ccncc3)cc2)CCCC1,,inactive,,,16.6 µM (active),,20.9 µM (active),,,18.7 µM (active),,,18.7 µM (active),16.6 µM (active),inactive,inactive,inactive,,,
CO[C@H]1C[C@@H]2CC[C@@H](C)[C@@](O)(O2)C(=O)C(=O)N2CCCC[C@@H]2C(=O)O[C@H]([C@H](C)C[C@@H]2CC[C@H](OCCO)[C@H](OC)C2)CC(=O)[C@H](C)C=C(C)[C@@H](O)[C@@H](OC)C(=O)[C@H](C)C[C@H](C)C=CC=CC=C1C,,,,,1.05 µM (active),,,,0.235 µM (active),1.48 µM (active),,,,inactive,,,,66.8%,,
Cc1c[nH]c(C=C2C(=O)Nc3ccccc32)c1CCC(=O)O,23.5 µM (active),inactive,,20.9 µM (active),0.833 µM (active),,,,,,33.2 µM (active),,inactive,,,inactive,,,20.9 µM (active),inactive
CC[C@@H]1C=C(C)C[C@H](C)C[C@H](OC)[C@H]2O[C@@](O)(C(=O)C(=O)N3CCCC[C@@H]3C(=O)O[C@H](C(C)=C[C@@H]3CC[C@H](Cl)[C@H](OC)C3)[C@H](C)[C@@H](O)CC1=O)[C@H](C)C[C@H]2OC,16.6 µM (active),10.5 µM (active),10.5 µM (active),16.6 µM (active),,,14.8 µM (active),,,20.9 µM (active),,,,,16.6 µM (active),,inactive,,,18.7 µM (active)
COc1cc(O)c2c(c1)C(=O)c1cc(C)cc(O)c1C2=O,,inactive,,,,,inactive,,,inactive,,,inactive,inactive,,,inactive,131%,inactive,inactive
CC(=O)Oc1cc2c(s1)CCN(C(C(=O)C1CC1)c1ccccc1F)C2 (stereo not given),2.64 µM (active),0.935 µM (active),0.935 µM (active),0.833 µM (active),,,,,2.96 µM (active),,,,2.64 µM (active),,,8.33 µM (active),,,,
O=c1c(-c2ccc(O)cc2)coc2cc(O)ccc12,,,,14.8 µM (active),inactive,,inactive,,inactive,inactive,inactive,inactive,inactive,inactive,inactive,inactive,inactive,,inactive,
C[C@]12CC[C@@H]3c4ccc(O)cc4C[C@@H](CCCCCCCCCS(=O)CCCC(F)(F)C(F)(F)F)[C@H]3[C@H]1CC[C@H]2O (stereo not given in full),,inactive,5.9 µM (active),10.5 µM (active),inactive,,inactive,inactive,inactive,inactive,2.09 µM (active),,6.62 µM (active),11.8 µM (active),,inactive,inactive,,,
O=C(O)c1ccc(-c2c[nH]c3ncc(-c4ccccc4)cc23)cc1C1CCCC1,,,,,,,,,,,inactive,inactive,,inactive,14.8 µM (active),inactive,inactive,132%,,inactive
CC[C@H]1OC(=O)[C@H](C)[C@@H](O[C@H]2C[C@@](C)(OC)[C@@H](O)[C@H](C)O2)[C@H](C)[C@@H](O[C@@H]2O[C@H](C)C[C@H](N(C)C)[C@@H]2O)[C@](C)(O)C[C@@H](C)CN(C)[C@H](C)[C@@H](O)[C@]1(C)O,inactive,,,,,16.6 µM (active),,,,inactive,inactive,inactive,,inactive,,9.35 µM (active),,,,18.7 µM (active)
Oc1ccc(C2CCN(c3ccnc4ccccc34)CC2)cc1O,16.6 µM (active),18.7 µM (active),,14.8 µM (active),16.6 µM (active),,0.833 µM (active),,,16.6 µM (active),18.7 µM (active),4.69 µM (active),6.62 µM (active),,16.6 µM (active),3.32 µM (active),,103%,13.2 µM (active),16.6 µM (active)
COc1cc2c(cc1OC)CN(CCc1ccc(NC(=O)c3cc(OC)c(OC)cc3NC(=O)c3cnc4ccccc4c3)cc1)CC2,,inactive,6.62 µM (active),,14.8 µM (active),,20.9 µM (active),,,26.4 µM (active),,,18.7 µM (active),inactive,inactive,5.26 µM (active),inactive,118%,18.7 µM (active),0.418 µM (active)
CNC(=O)c1ccccc1Sc1ccc2c(C=Cc3ccccn3)n[nH]c2c1,5.26 µM (active),,2.64 µM (active),0.935 µM (active),18.7 µM (active),13.2 µM (active),,14.8 µM (active),,20.9 µM (active),1.18 µM (active),23.5 µM (active),,23.5 µM (active),,,,,,18.7 µM (active)
